Screening data from PubChem BioAssay.
HT1080 IDH1KD tx = HT-1080 IDH1 knockdown cell toxicity (counter line) | HT-1080 IDH1 knockdown viability, ATP luminescence, 48 h | Potency, µM (highest dose often 46.1 µM), for the others: at the top dose activity, negative = toxicity, most hits filed as cytotoxic | 360,000 compounds, 2% hits | AID 686971;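 also: potency is read from the fitted curve at half-maximal effect; 0% = DMSO wells and -100% = cell-free medium wells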
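Assay cells: HT-1080 with IDH1 knockdown, 750 per well, RPMI/5% FBS. Exposure: 48 h at 37 °C following 2 h pre-incubation. Read: CellTiter-Glo luminescence; fitted concentration-response, curve class assigned.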
TDP1 cell noCPT = qHTS for Inhibitors of human tyrosyl-DNA phosphodiesterase 1 (TDP1): qHTS in cells in absence of CPT; DT40 Tdp1-/- hTDP1 cells, no CPT, ATP luminescence, 48 h; Potency, µM (highest dose often 46.2 µM), for inactives: at the top dose activity change, negative = growth inhibition, actives largely listed as inhibitors; 420,000 compounds, 15% hits; AID 686978, 2013; also: potency is read from the fitted curve at half-maximal effect; nearly all actives have a fitted effect of over 55% in size
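Chicken DT40 Tdp1-/- cells stably complemented with human TDP1 were seeded at 400 cells/well with DMSO in place of 20 nM camptothecin. After compound pinning, cells grew at least 48 hr at 37 °C; viability read by CellTiter-Glo luminescence.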
TDP1 cell CPT = DT40-hTDP1 cell growth loss with CPT; AID 686979; chicken DT40 Tdp1-/-;hTDP1 cells + 20 nM CPT, ATP luminescence, 48 h; 420,000 compounds, 12% hits; Potency, µM (doses to about 46.2 µM), for the others: top-dose activity change, negative = growth inhibition, most hits filed as inhibitors; also: potency is read from the fitted curve at half-maximal effect; nearly all actives have a fitted effect of over 55% in size
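Chicken DT40 Tdp1-/- cells stably complemented with human TDP1 were seeded at 400 cells/well in medium containing 20 nM camptothecin, exposed to pin-transferred compounds, and grown at 37 °C for at least 48 hr. Viability was read as ATP luminescence.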
ALOX12 inh = ALOX12 (human) lipoxygenase inhibition | P18054 | purified 12hLO, xylenol orange hydroperoxide absorbance | Potency, µM (series often up to 108 µM), for the others: at the top dose activity change, negative = inhibition, most hits filed as inhibitors | 580,000 compounds, 1.1% hits; also: potency is read from the fitted curve at half-maximal effect
Target sequence (P18054 whole entry, looked up): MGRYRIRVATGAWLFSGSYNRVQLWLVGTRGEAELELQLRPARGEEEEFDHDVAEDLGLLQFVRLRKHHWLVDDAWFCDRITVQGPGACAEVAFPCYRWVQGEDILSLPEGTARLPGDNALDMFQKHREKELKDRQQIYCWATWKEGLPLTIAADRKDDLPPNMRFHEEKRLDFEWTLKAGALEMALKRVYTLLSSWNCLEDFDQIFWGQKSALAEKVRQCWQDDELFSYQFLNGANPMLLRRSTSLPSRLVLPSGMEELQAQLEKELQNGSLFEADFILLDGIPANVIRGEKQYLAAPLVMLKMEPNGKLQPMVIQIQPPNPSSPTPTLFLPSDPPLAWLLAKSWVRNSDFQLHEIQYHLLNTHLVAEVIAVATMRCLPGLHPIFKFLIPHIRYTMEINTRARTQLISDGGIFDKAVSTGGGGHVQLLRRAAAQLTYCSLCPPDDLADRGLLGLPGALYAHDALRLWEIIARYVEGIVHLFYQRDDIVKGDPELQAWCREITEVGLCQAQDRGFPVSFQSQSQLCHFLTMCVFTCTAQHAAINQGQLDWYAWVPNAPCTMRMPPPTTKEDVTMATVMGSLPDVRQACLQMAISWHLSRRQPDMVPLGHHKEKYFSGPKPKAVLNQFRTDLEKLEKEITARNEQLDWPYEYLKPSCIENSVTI
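Hydroperoxide product was detected by ferrous iron/xylenol orange as the 573 to 405 nm absorbance ratio. Arachidonic acid at 40 uM (final) was turned over for 30 min at room temperature by 150 nM human 12hLO, pH 7.0 Hepes buffer, after 15 min compound preincubation.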
HT1080-NT tox = kills 2HG-producing HT-1080-NT fibrosarcoma cells; HT-1080-NT fibrosarcoma viability, CellTiter-Glo ATP luminescence, 48 h; Potency, µM (titrated, usually from 46.1 µM), without a hit: top-dose activity, negative = less viability, usual class: cytotoxic; 360,000 compounds, 1.6% hits; AID 686970;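 also: NT is the 2HG producing partner of a matched IDH1 knockdown line; potency is read from the fitted curve at half-maximal effect; 0% = DMSO-treated cells and -100% = media-only wells without cells; nearly all actives have a fitted effect of over 55% in size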
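Toxicity toward the 2HG-producing NT line was scored as %Activity, normalised to DMSO and no-cell wells, from CellTiter-Glo luminescence after 48 hours' treatment.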
IL-1B inflam inh = inflammasome signaling inhibition, IL-1 beta readout | THP-1 LPS/ATP IL-1B secretion, AlphaLISA, 16 h; active compounds read low | activity change, % at 57.5 µM | 360,000 compounds, 4.7% hits | AID 743279; in the data active = activity change below about -50%; inconclusive = mostly about -30% to -49%
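Secreted IL-1B measured by AlphaLISA bead assay after 16 h compound exposure of THP-1 cells; compounds (final up to 57.5 uM) added 1 h before LPS (250 ng/mL) and ATP (1.25 mM) stimulation; lower signal means less secretion.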
* = called active by the depositor; ? = inconclusive; . = no result given; [ ] = remark or other dose. The full list was thinned out, with hits kept by preference. Unless noted, calls follow the shape of the dose curve; as a rule, active = well fitted curve in the direction sought with a large enough effect; inconclusive = small, poorly fitted or top-dose-only effect, or another doubt; inactive = no such curve, though single readings can be large; an effect the other way counts as inactive or inconclusive. Unless noted, % is scaled to controls: 0 for no effect and ±100 for the full control effect.

SMILES | HT1080 IDH1KD tx | TDP1 cell noCPT | TDP1 cell CPT | ALOX12 inh | HT1080-NT tox | IL-1B inflam inh
C/C(=N\Nc1cccc2cccnc12)c1ccc(N)cc1 | -8.0% | 17.8% | -28.5% | -28.6% | -10.5% | 28.9
CCO[C@@H]1OC(C(=O)N2CCN(Cc3ccc4c(c3)OCO4)CC2)=C[C@H](C)[C@H]1CCCO | 2.6% | ? | -6.8% | -53.7% | -1.3% | -2.8
Cc1oc(-c2ccc(Cl)cc2)nc1CS(=O)CC(=O)NCCCN1CCN(Cc2ccccc2)CC1 (stereo not drawn) | ? | ? | 14.6µM* | -11.4% | ? | -79.5*
O=C(NC1CCCCC1)C(c1cccs1)N(CCCN1CCOCC1)C(=O)c1ccc(-c2ccccc2)[nH]1 (stereo not drawn) | ? | 14.6µM* | ? | ? | ? | 0.0
Cn1c(NC(=O)C[n+]2cc(-c3ccccc3)n3c2CCC3)cc(=O)n(C)c1=O | 10.2% | -9.0% | -11.4% | 5.4% | 11.7% | 31.0
CCC(C)C(=O)OCCc1ccccc1 (stereo not drawn) | . | . | . | -10.7%[176 µM] | . | .
O=C(CSc1ccncc1)Nc1ccc(S(=O)(=O)Nc2nccs2)cc1 | 1.3% | -2.3% | 17.1% | 4.6% | -0.8% | 0.2
COc1ccc(-c2nc(Nc3ccccc3C)c3ccccc3n2)cc1 | . | . | . | -44.2% | . | .
CCCn1c(N)c(C(=O)CSc2nc(C)cs2)c(=O)[nH]c1=O | -1.3% | 14.6µM* | ? | 0.8% | 1.9% | -10.6
O=S(=O)(c1ccc2c(c1)OCCO2)N1CCC(n2nnc3cc(C(F)(F)F)ccc32)CC1 | -18.3% | 16.4µM* | ? | 0.0% | -22.5% | -29.5
CC(C(=O)NCc1ccccc1F)n1nc(-c2ccccc2)c2ccccc21 (stereo not drawn) | . | . | . | -10.6% | . | .
CN(CC(=O)NC(=O)NCc1ccccc1)Cc1ccc(C(F)(F)F)cc1 | . | . | . | -3.8% | . | .
Cc1cc(C)n(-c2cccc(C(=O)NCC3Cc4cccc(-c5ccccn5)c4O3)c2)n1 (stereo not drawn) | . | 11.6µM* | ? | 7.2% | . | .
CCCCNS(=O)(=O)c1ccc(C)c(-c2nnc3c4ccccc4c(C)nn23)c1 | . | 16.4µM* | ? | -2.7% | . | .
Oc1c(/C=C/C=C/C=Nc2ccccc2)sc(=S)n1Cc1ccccc1 | 9.9% | 20.6µM* | ? | 12.6µM* | 9.4% | 0.0
CN=C1S/C(=C\c2cc(C)n(-c3ccccc3F)c2C)C(=O)N1C | 0.2% | 23.1µM* | 14.6µM* | ? | 2.8% | -21.8
Cc1ccc(C(=O)/C=C/c2cn(CC(O)CN3CCOCC3)c3ccccc23)cc1 (stereo not drawn) | ? | ? | ? | ? | ? | -82.0*
Cc1cc2oc(C(=O)N(Cc3ccccc3)Cc3ccco3)cc(=O)c2cc1Cl | . | . | . | -0.3% | . | .
O=C(/C=C/c1cccc([N+](=O)[O-])c1)NC(=S)Nc1ccc(CN2CCOCC2)cc1 | -0.1% | 18.4µM* | 16.4µM* | -22.2% | 5.4% | -94.0*
CCC(=O)N1CCc2cc(Br)cc(S(=O)(=O)N3CCCC(C(=O)N(C)c4ccc(Br)cc4)C3)c21 (stereo not drawn) | . | ? | 18.4µM* | -13.9% | . | .
Cc1ccc2nc(-c3c[nH]c4ccccc34)c(Nc3ccc(F)cc3)n2c1 | . | 18.4µM* | 14.6µM* | ? | . | .
CCCOc1ccc(C2Nc3cccc4cccc(c34)N2)cc1 | -8.8% | 6.51µM* | 20.6µM* | ? | 0.4% | 33.8
Cc1csc(NC(=O)CSc2ncnc3ccccc23)n1 | -14.8% | ? | ? | 7.0% | -8.3% | -88.7*
CC(C)NC(=O)N1[C@H](c2cccs2)[C@@H](C)C(=O)[C@@H](C)[C@@H]1c1cccs1 | . | ? | 14.6µM* | 0.6% | . | .
